# Source: PubChem BioAssay (Broad Institute)
# The full list was thinned out, with hits kept by preference.
# Glyco luc inh: blocks N-linked glycosylation in D54 reporter cells; reporter increase, % at 12.5 µM; 360,000 tested, 0.23% active; D54 ERlucT glycosylation luciferase reporter, 24 h; percent of 100 nM tunicamycin response; AID 588692;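 active means mean luciferase reporter signal, scaled so untreated is 0 and the glycosylation-blocking control 100, at or above a set limit in every replicate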;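 further: luciferase carries N-glycosylation sites so blocking glycosylation raises the light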
# DENV2 CPE rescue: protects cells from dengue virus 2 cytopathic effect. DENV2-infected cells, cytopathic effect rescue, plate reader. CPE inhibition, % at 9.99 µM. 350,000 tested, 1.7% active; in the data active means CPE inhibition above about 20%, passing the limit was not always enough; tested in BHK-21 cells
# PglD DTNB: blocks C. jejuni PglD acetyltransferase activity; purified PglD enzyme, DTNB colorimetric CoA detection; AID 602405; 360,000 tested, 0.098% active; inhibition, % at 12.5 µM; in the data active means inhibition above about 16%, passing the limit was not always enough
# Rtt109 Vps75: blocks Candida albicans Rtt109/Vps75 acetyltransferase activity; 330,000 tested, 0.16% active; Q5AAJ8; inhibition, % at 34.9 µM; AID 540336; purified Rtt109/Vps75, ThioGlo CoA-SH fluorescence, 4 h;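 active means inhibition of at least 50% in every replicate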
# Target sequence (Q5AAJ8 whole entry, looked up): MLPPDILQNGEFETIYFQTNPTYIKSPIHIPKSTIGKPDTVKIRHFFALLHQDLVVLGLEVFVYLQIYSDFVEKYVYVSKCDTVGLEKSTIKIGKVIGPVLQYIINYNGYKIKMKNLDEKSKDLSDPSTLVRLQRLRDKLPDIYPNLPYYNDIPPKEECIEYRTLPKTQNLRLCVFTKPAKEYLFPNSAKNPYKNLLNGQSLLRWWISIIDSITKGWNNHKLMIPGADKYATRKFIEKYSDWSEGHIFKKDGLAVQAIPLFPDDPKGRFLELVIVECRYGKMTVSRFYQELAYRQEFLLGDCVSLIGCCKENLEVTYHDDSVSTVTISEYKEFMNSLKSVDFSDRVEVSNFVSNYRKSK
# A number is an active result; – = inactive; ? = inconclusive; · = no result given; + = active, no number.
SMILES,Glyco luc inh,DENV2 CPE rescue,PglD DTNB,Rtt109 Vps75
O=C(C[C@@H]1CC[C@H]2[C@@H](COC[C@H](O)CN2C(=O)Nc2cccc(F)c2)O1)NCc1ccccc1F,·,–,19,·
CO[C@@H]1CN(C)C(=O)c2ccc(NC(C)=O)cc2OC[C@@H](C)N(C(=O)Nc2ccccc2F)C[C@H]1C,·,–,–,·
COC(=O)[C@]12CCCCC=C1N(Cc1cccc3ccccc13)C(=O)[C@H](CC(=O)NCCC(C)C)C2,·,109.3,·,·
C[C@H]1CN([C@@H](C)CO)C(=O)c2cccc(NS(=O)(=O)c3ccc(Cl)cc3)c2O[C@@H]1CN(C)Cc1ccc(C(=O)Nc2ccccc2N)cc1,·,21,·,·
c1ccc(-c2n[nH]c(-c3ccccc3)c2-c2nc3ccccc3[nH]2)cc1,30.9,·,–,–
COc1ccc(-c2cc(NC(C)=O)c3ncc(-c4cccc(C(C)=O)c4)n3c2)cc1OC,–,49,–,·
CCCC[C@@H]1CCCO[C@@](C(=O)NCc2ccccn2)(C(F)(F)F)C1,–,?,–,–
O=c1[nH]c2ccccc2c(O)c1O,–,–,32,176
CC(=O)N1CCN(c2ncnc3ccccc23)CC1,–,–,–,58
COC(=O)C(Cc1csc2ccc(Cl)cc12)NC(=O)c1ccc(Cl)cc1 (centres undefined),–,96,·,–
CS(=O)(=O)c1ncc(Cl)c(C(=O)Nc2ccc(N3CCOCC3)cc2)n1,–,·,·,110
Cc1cc(OCC(=O)N2CCC(C(N)=O)CC2)c2c(C)cc(=O)oc2c1,–,–,–,–
S=C(Nc1ccc(Cl)cc1)N(CCCN1CCOCC1)Cc1cccs1,–,–,–,–
Cc1noc(C)c1NC(=O)N(C)C[C@H]1OCCCC[C@@H](C)Oc2ccc(NC(=O)c3ccccc3)cc2C(=O)N([C@@H](C)CO)C[C@@H]1C,·,–,–,·
O=C(C[n+]1cc(-c2ccc(Cl)c(Cl)c2)n2c1CCC2)N1c2ccccc2Sc2ccccc21,–,·,·,57.1
COc1ccc2c3c([nH]c2c1)[C@H](CO)N(C(=O)NC(C)C)CC31CN(C(=O)NC(C)C)C1,·,–,·,·
CC(C)NC(=O)Nc1ccc2c(c1)C(=O)N([C@H](C)CO)C[C@H](C)[C@H](CN(C)S(=O)(=O)c1cn(C)cn1)OCCCC[C@H](C)O2,·,–,–,·
CN(C)c1ccc2c(c1)[C@@H]1C[C@@H](CC(=O)NC3CCCC3)O[C@H](CO)[C@@H]1O2,·,–,–,·
CO[C@H]1CN(C)C(=O)c2cc(NC(=O)C3CCOCC3)ccc2OC[C@H](C)N(Cc2cccnc2)C[C@@H]1C,·,–,–,·
Cc1ccc2nc(-c3ccc(NC(=S)NC4CC(C)(C)NC(C)(C)C4)cc3)sc2c1,–,–,–,62
CN(C)c1ccc2c(c1)[C@@H]1C[C@H](CC(=O)NCc3ccccc3)O[C@@H](CO)[C@@H]1O2,·,21,–,·
Cc1ccc(S(=O)(=O)Nc2ccc3c(c2)C(=O)N([C@@H](C)CO)C[C@H](C)[C@H](CN(C)Cc2ccc(C(=O)Nc4ccccc4N)cc2)O3)cc1,·,–,–,·
COc1ccc(Br)cc1/C=N/NC(=O)C(c1ccncc1)N1CCOCC1 (centres undefined),–,98,–,–
COc1ccc(CN(C)C[C@H]2OCCCC[C@H](C)Oc3ccc(NS(=O)(=O)c4ccc(F)cc4)cc3C(=O)N([C@H](C)CO)C[C@H]2C)cc1,·,33,–,·
COc1ccc2c3c(n(C)c2c1)[C@H](CO)N(Cc1ccncc1)CC31CCN(C(=O)Cc2ccncc2)CC1,·,77,·,·
SMILES,Glyco luc inh,DENV2 CPE rescue,PglD DTNB,Rtt109 Vps75
C[C@H]1CN([C@@H](C)CO)C(=O)c2cccc(NC(=O)Nc3ccc4c(c3)OCO4)c2O[C@H]1CN(C)Cc1ccc(-c2ccccc2)cc1,·,–,–,·
C[C@@H]1CN([C@@H](C)CO)C(=O)c2cccc(N(C)C)c2O[C@H]1CN(C)C(=O)Nc1cccc2ccccc12,·,–,–,·
COc1ccc(-c2ccc([C@@H]3[C@@H](CO)N4CCCCN(CC5CCOCC5)C[C@H]34)cc2)cc1,·,48,–,·
CC(C)NC(=O)N1CC2(C1)[C@H](c1ccccc1)[C@@H](CO)N2Cc1cccnc1,·,–,·,·
O=C(Nc1ncccc1O)c1ccc(S(=O)(=O)Nc2ccccc2)cc1,129,–,–,–
CCC(C)[C@H](NC(=O)[C@@H]1Cc2ccccc2CN1)C(=O)NCc1ccc(OC)cc1 (some centres undefined),–,?,–,–
Cc1noc(C)c1NC(=O)Nc1ccc2c(c1)C(=O)N([C@H](C)CO)C[C@@H](C)[C@H](CN(C)C(=O)Nc1ccccc1)OCCCC[C@@H](C)O2,·,–,–,·
OC[C@H]1[C@@H]2c3ccccc3NC[C@@H]2N1CC1CCOCC1,·,22,–,·
COc1ccccc1N(CC(=O)N1CCCCCC1)S(=O)(=O)c1ccc(C)cc1,–,–,–,–
Cc1noc(C)c1S(=O)(=O)N(C)C[C@H]1OCCCC[C@H](C)Oc2ccc(NC(=O)NC(C)C)cc2C(=O)N([C@H](C)CO)C[C@@H]1C,·,102.5,–,·
O=C(NC(Cc1ccccc1)C(=O)NC(Cc1ccccc1)C(=O)O)c1ccccc1 (centres undefined),–,?,–,–
COc1ccc(C(=O)COc2ccc3c(C)cc(=O)oc3c2)cc1,–,–,–,–
Nc1ccccc1Sc1nc2ccccc2[nH]1,–,–,·,101
Cc1cccn2c(=O)c3cc(C(=O)NCCN4CCOCC4)c(=N)n(CCc4ccccc4)c3nc12,31,·,–,–
Cc1nnc(Sc2cc(NCCCO)c([N+](=O)[O-])c3nonc23)s1,–,–,·,+
CNC[C@@H]1OCCCC[C@@H](C)Oc2ccc(NC(=O)Nc3c(C)noc3C)cc2C(=O)N([C@H](C)CO)C[C@H]1C,·,22,–,·
COc1ccc2ccccc2c1CNCc1ccc(C)cc1,–,–,–,–
COc1ccccc1-c1csc(C(NC(C)=O)c2cccc(F)c2)n1 (centres undefined),33,–,–,·
CCCC#Cc1cnc2c(c1)C(=O)N([C@@H](C)CO)C[C@@H](C)[C@H](CN(C)C(=O)Cc1cccnc1)O2,·,–,–,·
CC(C)CCC(O)(c1ccccc1)C(CN1CCOCC1)c1ccccc1 (centres undefined),–,30,–,–
C[C@H]1CCCCO[C@H](CN(C)C(=O)Nc2ccc(C(F)(F)F)cc2)[C@@H](C)CN([C@@H](C)CO)C(=O)c2cc(NS(=O)(=O)c3ccccc3)ccc2O1,·,–,–,·
O=C(C[C@H]1C[C@H]2c3cc(NC(=O)Nc4ccc(C(F)(F)F)cc4)ccc3O[C@H]2[C@@H](CO)O1)NCc1cc(F)ccc1F,·,–,–,·
CCCN1C[C@H](C)[C@H](OC)CN(C)C(=O)c2ccc(NC(=O)Nc3cccc(F)c3)cc2OC[C@H]1C,·,25,·,·
Cc1ccc(/C=N/NC(=O)C(c2ccncc2)N2CCOCC2)cc1 (centres undefined),–,–,–,–
COc1ccc(S(=O)(=O)N(C)C[C@H]2Oc3ccc(NS(=O)(=O)c4ccc(C)cc4)cc3C(=O)N([C@@H](C)CO)C[C@H]2C)cc1,·,–,·,·
COc1ccc(S(=O)(=O)Nc2cccc3c2O[C@@H](CN(C)S(C)(=O)=O)[C@@H](C)CN([C@@H](C)CO)C3=O)cc1,·,120,–,·
c1ccc(CNc2ncnc3c2cnn3-c2ccccc2)cc1,26,·,–,–
Cc1cc2oc3ccc(NCCCn4ccnc4)cc3c(=O)c2cc1C,–,·,–,–
Cc1ccc(S(=O)(=O)N[C@@H]2CC[C@H](CCn3cc(C4CCCCC4)nn3)O[C@H]2CO)cc1,·,–,–,·
